# Test results: PMC7862700, “An all-to-all approach to the identification of sequence-specific readers for epigenetic DNA modifications on cytosine”
# Columns and labels:
# Assay in all cases: DAPPL (digital affinity profiling via proximity ligation, sequencing); 10 mM Tris-HCl pH 7.5, 50 mM NaCl, 1 mM DTT, 4% glycerol, room temperature, 30 min; GST-TFs on glutathione beads, 16-mer random dsDNA library, 0.1% formaldehyde crosslink after washing; high values mean tight binding
# FEV = molecular target: T1, FEV (Homo sapiens, UniProt Q99581 1-238); details: protein: recombinant; tags: N-terminal GST; dsDNA, one strand shown
# T1 sequence: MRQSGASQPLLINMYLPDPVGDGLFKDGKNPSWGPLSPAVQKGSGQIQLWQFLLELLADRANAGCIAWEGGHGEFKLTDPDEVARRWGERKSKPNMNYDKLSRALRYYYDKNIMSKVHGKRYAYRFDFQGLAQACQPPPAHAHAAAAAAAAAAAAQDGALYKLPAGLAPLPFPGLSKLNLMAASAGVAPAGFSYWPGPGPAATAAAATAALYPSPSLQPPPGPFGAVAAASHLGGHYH
# Outline: (§1)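 Human transcription factors fused to GST were expressed in yeast, captured on glutathione beads, given DNA barcodes and pooled with a GST-only negative control. Pools were incubated with 200 nmole of a 16-mer random double-stranded DNA library in Tris/NaCl/DTT/glycerol buffer at room temperature for 30 min. They were then washed, crosslinked with 0.1% formaldehyde, proximity-ligated (BsaI/T4 ligase, 1 h, 37 °C), PCR-amplified and sequenced on an Illumina NextSeq500. Binding signal is each 6-mer's read frequency for a factor divided by its frequency for the GST control.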
# ETV5 = ETV5 (Homo sapiens, UniProt P41161 1-510); details: protein: recombinant; tags: N-terminal GST; dsDNA, one strand shown
# Sequence of ETV5 (P41161 whole entry): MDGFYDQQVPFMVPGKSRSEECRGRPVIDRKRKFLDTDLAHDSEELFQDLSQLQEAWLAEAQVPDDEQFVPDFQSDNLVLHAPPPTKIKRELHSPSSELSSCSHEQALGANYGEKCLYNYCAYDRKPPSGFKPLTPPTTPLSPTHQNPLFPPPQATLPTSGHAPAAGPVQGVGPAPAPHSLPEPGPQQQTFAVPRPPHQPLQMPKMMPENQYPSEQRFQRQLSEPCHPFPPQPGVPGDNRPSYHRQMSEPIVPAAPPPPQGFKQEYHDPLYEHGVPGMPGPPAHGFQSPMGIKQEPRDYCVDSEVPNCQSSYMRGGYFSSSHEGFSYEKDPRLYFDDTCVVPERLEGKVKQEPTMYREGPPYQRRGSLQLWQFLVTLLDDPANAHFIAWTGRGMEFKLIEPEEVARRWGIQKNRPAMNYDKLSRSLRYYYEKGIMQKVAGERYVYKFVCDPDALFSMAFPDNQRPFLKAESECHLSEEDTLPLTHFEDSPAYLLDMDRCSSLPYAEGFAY
# Outline: as §1
# HSF1 = HSF1 (Homo sapiens, UniProt Q00613 1-529); details: protein: recombinant; tags: N-terminal GST; chain copies: 3; dsDNA, one strand shown
# Sequence of HSF1 (Q00613 whole entry): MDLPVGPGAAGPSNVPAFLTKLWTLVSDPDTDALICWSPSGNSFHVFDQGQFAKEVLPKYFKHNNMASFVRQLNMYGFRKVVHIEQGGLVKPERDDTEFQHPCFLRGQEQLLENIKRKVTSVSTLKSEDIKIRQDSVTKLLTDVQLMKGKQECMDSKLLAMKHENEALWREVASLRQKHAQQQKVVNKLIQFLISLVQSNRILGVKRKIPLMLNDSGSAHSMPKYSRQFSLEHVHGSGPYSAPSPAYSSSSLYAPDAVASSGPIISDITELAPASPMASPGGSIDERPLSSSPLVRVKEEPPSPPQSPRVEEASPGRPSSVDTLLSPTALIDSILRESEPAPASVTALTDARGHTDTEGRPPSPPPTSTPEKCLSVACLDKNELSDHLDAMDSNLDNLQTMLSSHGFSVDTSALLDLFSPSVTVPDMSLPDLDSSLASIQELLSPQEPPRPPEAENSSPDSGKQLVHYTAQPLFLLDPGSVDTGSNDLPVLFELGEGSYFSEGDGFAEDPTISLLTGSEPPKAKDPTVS
# Outline: as §1
# SPIC = molecular target: T2, SPIC (Homo sapiens, UniProt Q8N5J4 1-248); details: protein: recombinant; tags: N-terminal GST; dsDNA, one strand shown
# T2 sequence: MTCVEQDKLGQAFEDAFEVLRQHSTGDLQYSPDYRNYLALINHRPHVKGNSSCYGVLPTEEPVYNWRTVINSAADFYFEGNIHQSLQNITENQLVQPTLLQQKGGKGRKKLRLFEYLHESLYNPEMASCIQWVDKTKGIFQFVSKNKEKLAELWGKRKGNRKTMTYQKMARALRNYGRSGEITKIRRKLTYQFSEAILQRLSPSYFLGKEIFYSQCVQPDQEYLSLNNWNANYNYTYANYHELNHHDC
# Outline: as §1
# ELF4 = ELF4 (Homo sapiens, UniProt Q99607 1-663); details: protein: recombinant; tags: N-terminal GST; dsDNA, one strand shown
# Sequence of ELF4 (Q99607 whole entry): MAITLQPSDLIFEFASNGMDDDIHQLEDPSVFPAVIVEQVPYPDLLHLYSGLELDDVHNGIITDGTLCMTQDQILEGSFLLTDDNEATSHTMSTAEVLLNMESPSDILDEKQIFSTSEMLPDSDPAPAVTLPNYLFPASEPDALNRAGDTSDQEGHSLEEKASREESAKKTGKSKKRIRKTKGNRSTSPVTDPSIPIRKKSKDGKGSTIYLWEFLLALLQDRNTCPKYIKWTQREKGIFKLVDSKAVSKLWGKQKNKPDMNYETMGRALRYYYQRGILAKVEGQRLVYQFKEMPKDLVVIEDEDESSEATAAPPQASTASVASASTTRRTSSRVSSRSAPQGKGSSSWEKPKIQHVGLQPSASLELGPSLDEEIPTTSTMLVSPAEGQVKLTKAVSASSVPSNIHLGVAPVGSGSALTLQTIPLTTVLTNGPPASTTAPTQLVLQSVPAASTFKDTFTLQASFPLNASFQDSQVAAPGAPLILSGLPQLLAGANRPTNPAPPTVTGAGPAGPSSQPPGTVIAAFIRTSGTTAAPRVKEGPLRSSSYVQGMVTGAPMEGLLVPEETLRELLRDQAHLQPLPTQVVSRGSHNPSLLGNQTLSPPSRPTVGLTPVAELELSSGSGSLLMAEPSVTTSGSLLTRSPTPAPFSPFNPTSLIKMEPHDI
# Outline: as §1
# ELK4 = molecular target: T3, ELK4 (Homo sapiens, UniProt P28324-2 1-405); details: protein: recombinant; tags: N-terminal GST; dsDNA, one strand shown
# T3 sequence: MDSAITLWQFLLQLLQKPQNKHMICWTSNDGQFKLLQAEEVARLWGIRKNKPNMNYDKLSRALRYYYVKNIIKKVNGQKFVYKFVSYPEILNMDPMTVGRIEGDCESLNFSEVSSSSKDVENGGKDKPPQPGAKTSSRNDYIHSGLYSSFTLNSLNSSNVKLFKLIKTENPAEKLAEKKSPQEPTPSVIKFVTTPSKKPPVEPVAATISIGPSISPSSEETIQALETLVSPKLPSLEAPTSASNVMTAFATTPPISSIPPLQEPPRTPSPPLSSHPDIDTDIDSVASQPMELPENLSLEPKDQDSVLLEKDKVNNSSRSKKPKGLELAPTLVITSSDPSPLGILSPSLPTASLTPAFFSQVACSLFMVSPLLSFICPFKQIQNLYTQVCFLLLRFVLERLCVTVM
# Outline: as §1
# ETV2 = molecular target: T4, ETV2 (Homo sapiens, UniProt O00321 1-342); details: protein: recombinant; tags: N-terminal GST; dsDNA, one strand shown
# T4 sequence: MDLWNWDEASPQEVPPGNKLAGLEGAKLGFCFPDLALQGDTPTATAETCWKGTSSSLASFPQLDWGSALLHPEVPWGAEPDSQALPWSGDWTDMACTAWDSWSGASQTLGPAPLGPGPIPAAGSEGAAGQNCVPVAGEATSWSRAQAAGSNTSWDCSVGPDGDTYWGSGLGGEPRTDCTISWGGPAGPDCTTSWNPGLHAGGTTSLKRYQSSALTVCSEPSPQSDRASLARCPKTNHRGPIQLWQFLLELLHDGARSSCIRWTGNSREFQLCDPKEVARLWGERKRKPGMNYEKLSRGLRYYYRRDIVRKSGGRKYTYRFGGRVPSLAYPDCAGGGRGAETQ
# Outline: as §1
# ELF3 = molecular target: T5, ELF3 (Homo sapiens, UniProt P78545 1-371); details: protein: recombinant; tags: N-terminal GST; dsDNA, one strand shown
# T5 sequence: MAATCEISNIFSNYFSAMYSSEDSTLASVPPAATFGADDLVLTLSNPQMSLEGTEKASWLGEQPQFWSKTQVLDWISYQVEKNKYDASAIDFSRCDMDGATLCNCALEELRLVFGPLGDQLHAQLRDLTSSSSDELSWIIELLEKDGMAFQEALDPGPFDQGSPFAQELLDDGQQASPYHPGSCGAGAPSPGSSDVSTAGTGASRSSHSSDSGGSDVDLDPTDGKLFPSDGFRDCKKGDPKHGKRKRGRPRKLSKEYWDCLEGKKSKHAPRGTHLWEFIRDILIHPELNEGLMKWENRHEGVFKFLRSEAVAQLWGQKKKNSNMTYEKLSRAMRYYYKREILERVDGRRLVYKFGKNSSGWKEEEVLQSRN
# Outline: as §1
# CRX = CRX (Homo sapiens, UniProt O43186 1-299); details: protein: recombinant; tags: N-terminal GST; dsDNA, one strand shown
# Sequence of CRX (O43186 whole entry): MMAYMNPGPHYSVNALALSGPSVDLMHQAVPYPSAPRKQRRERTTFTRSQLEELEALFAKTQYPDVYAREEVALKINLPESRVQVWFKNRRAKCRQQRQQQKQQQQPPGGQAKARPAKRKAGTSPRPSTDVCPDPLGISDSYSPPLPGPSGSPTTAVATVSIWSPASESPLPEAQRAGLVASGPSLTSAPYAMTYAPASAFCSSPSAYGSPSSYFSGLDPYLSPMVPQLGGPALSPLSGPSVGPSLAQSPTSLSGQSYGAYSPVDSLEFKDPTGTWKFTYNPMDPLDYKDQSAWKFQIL
# Outline: as §1
# ETV1 = ETV1 (Homo sapiens, UniProt P50549 1-477); details: protein: recombinant; tags: N-terminal GST; dsDNA, one strand shown
# Sequence of ETV1 (P50549 whole entry): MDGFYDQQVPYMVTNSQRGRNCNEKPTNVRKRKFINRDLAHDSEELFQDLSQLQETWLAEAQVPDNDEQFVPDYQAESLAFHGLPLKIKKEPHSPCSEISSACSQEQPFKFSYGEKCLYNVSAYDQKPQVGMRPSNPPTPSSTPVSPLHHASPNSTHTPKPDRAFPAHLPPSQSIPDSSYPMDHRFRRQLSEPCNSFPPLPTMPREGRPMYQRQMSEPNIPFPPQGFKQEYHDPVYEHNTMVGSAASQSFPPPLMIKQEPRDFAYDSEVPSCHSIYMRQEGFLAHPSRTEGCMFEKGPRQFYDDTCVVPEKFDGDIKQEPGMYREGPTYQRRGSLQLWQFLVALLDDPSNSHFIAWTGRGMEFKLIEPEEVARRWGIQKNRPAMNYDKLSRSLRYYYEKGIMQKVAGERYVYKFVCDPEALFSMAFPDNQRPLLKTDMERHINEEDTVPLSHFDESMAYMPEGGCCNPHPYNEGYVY
# Outline: as §1
sequence,measurement,setting,value
TCTCTG,binding signal,FEV,"1.53 fold enrichment (6-mer frequency, TF over GST control)"
same,binding signal,ETV5,"1.43 fold enrichment (6-mer frequency, TF over GST control)"
same,binding signal,HSF1,"1.73 fold enrichment (6-mer frequency, TF over GST control)"
same,binding signal,SPIC,"1.59 fold enrichment (6-mer frequency, TF over GST control)"
same,binding signal,ELF4,"1.58 fold enrichment (6-mer frequency, TF over GST control)"
same,binding signal,ELK4,"1.69 fold enrichment (6-mer frequency, TF over GST control)"
same,binding signal,ETV2,"1.45 fold enrichment (6-mer frequency, TF over GST control)"
same,binding signal,ELF3,"1.37 fold enrichment (6-mer frequency, TF over GST control)"
same,binding signal,CRX,"1.49 fold enrichment (6-mer frequency, TF over GST control)"
same,binding signal,ETV1,"1.46 fold enrichment (6-mer frequency, TF over GST control)"
